What all share (experiment): NCI-60 one-dose screen, 48 h (100 = growth as untreated, 0 = no growth, -100 = all killed)
In one assay the test system is SR leukemia. The settings on record: 10 µM unless noted.
For another assay, the system named is RPMI-8226 leukemia. As to conditions: 10 µM.
The test system of the next assay is OVCAR-8 ovarian. As to conditions: 10 µM unless noted.
In another assay the test system is OVCAR-5 ovarian. The settings on record: 10 µM unless noted.
For another assay, the system named is OVCAR-4 ovarian. The settings on record: 10 µM unless noted.
Another assay has as its system SK-OV-3 ovarian. The settings on record: 10 µM.
Another assay concerns IGROV1 ovarian. The settings on record: 10 µM unless noted.
In a further assay the test system is OVCAR-3 ovarian. The settings on record: 10 µM unless noted.
In the next assay the test system is HS 578T breast. The settings on record: 10 µM unless noted.
A further assay deals with T-47D breast. The settings on record: 10 µM.
A further assay deals with BT-549 breast. The settings on record: 10 µM unless noted.
A further assay concerns MDA-MB-435 melanoma. As to conditions: 10 µM unless noted.
In the next assay the test system is SW-620 colon. The settings on record: 10 µM unless noted.
The test system of the next assay is MCF7 breast. The settings on record: 10 µM unless noted.
A further assay has as its system HCC-2998 colon. The settings on record: 10 µM unless noted.
For a further assay, the system named is KM12 colon. As to conditions: 10 µM unless noted.
For another assay, the system named is NCI/ADR-RES ovarian. As to conditions: 10 µM unless noted.
The subject of another assay is HCT-116 colon. The settings on record: 10 µM unless noted.

About 83,000 compounds went through this panel and 20% of them were active in at least one assay; those are over-represented in the sample as a whole.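 48-hour exposure, single concentration, 96-well plates; percent growth endpoint where 0 means no net growth. Active: below 10.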 A number with no mark means an inactive call. Active and inactive are the calls of the source.

As to `Cc1ccc(N=c2nc3sc4c(C)ccc(C)c4n3c(N)c2C#N)cc1`, the growth with SR leukemia was 111%; with RPMI-8226 leukemia, 85.1%; in the assay with OVCAR-8 ovarian, 104%; with OVCAR-5 ovarian, 104%; in the assay on OVCAR-4 ovarian it was 88.9%; in the assay on SK-OV-3 ovarian, 96.3%. Moreover, the growth in the assay with IGROV1 ovarian is 95.1%; with OVCAR-3 ovarian, 106%; in the assay with HS 578T breast it was 104%; in the assay with T-47D breast, 90.8%; in the assay on BT-549 breast, 97.2%; with MDA-MB-435 melanoma, 110%. The growth with SW-620 colon is 105%; with MCF7 breast, 88.3%; in the assay on HCC-2998 colon, 110%; in the assay on KM12 colon, 97.7%.
As for `Fc1ccccc1Nc1ccc2nnc(-c3ccncc3)n2n1`, the growth in the assay with SR leukemia was 89.4%; in the assay on RPMI-8226 leukemia, 95.4%; with OVCAR-8 ovarian, 103%; with OVCAR-5 ovarian, 97.3%; in the assay on OVCAR-4 ovarian, 107%; in the assay with SK-OV-3 ovarian, 107%. In addition, the growth is 105% in the assay on IGROV1 ovarian; 108% in the assay with OVCAR-3 ovarian; 99.2% in the assay on NCI/ADR-RES ovarian; 85.3% with T-47D breast; 101% in the assay with BT-549 breast; 106% with MDA-MB-435 melanoma. In addition, the growth in the assay on SW-620 colon was 106%; in the assay on MCF7 breast, 94.7%; with HCT-116 colon it was 99.5%; with HCC-2998 colon it was 107%.
With `O=C1NC(=S)S/C1=C\c1cccc([N+](=O)[O-])c1`, the growth was 70.1% in the assay on SR leukemia; 62.8% with RPMI-8226 leukemia; 101% in the assay with OVCAR-8 ovarian; 96.9% with OVCAR-5 ovarian; 88.5% in the assay on OVCAR-4 ovarian; 104% in the assay with SK-OV-3 ovarian. Moreover, the growth in the assay with IGROV1 ovarian is 120%; with OVCAR-3 ovarian it was 100%; in the assay on NCI/ADR-RES ovarian, 96.8%; with T-47D breast, 90.2%; with BT-549 breast it was 81.2%; in the assay on MDA-MB-435 melanoma, 93.7%. In addition, the growth with SW-620 colon was 115%; in the assay on MCF7 breast, 87.8%; with HCT-116 colon, 93.2%; in the assay on HCC-2998 colon, 87.4%; with KM12 colon it was 103%.
With `O=C(NCc1ccc(F)cc1)C1CN(c2ccc(Cl)cc2)N(c2ccc(Cl)cc2)C1=O` (configuration not stated), the growth in the assay with SR leukemia is 24.3%; in the assay on RPMI-8226 leukemia, 72.8%; in the assay with OVCAR-8 ovarian, 80%; in the assay on OVCAR-5 ovarian it was 85.6%; with OVCAR-4 ovarian it was 66.6%; in the assay with IGROV1 ovarian, 77.4%. In addition, the growth was 9.08% (active) in the assay on OVCAR-3 ovarian; 52.6% in the assay on HS 578T breast; 52.9% in the assay on NCI/ADR-RES ovarian; 49.9% in the assay on T-47D breast; 61.2% in the assay on BT-549 breast; -21.8% (active) with MDA-MB-435 melanoma. Also, the growth was 36.7% with SW-620 colon; 29.6% in the assay on MCF7 breast; 48.8% in the assay on HCT-116 colon; 84.6% with HCC-2998 colon; 33.2% with KM12 colon.
In the case of `COC(=O)[C@@]12CC[C@@H](C)[C@]3(C[C@@H](c4ccoc4)OC3=O)[C@H]1CC[C@@H]1O[C@@]12C`, the growth with SR leukemia is 110%; in the assay with RPMI-8226 leukemia it was 110%; with OVCAR-8 ovarian it was 102%; in the assay on OVCAR-5 ovarian it was 91.4%; in the assay on OVCAR-4 ovarian, 104%; with IGROV1 ovarian, 103%. Moreover, the growth with OVCAR-3 ovarian is 110%; with HS 578T breast, 98.7%; with NCI/ADR-RES ovarian, 102%; in the assay with BT-549 breast, 101%; in the assay with MDA-MB-435 melanoma, 99.8%; in the assay with SW-620 colon, 97.1%. In addition, the growth is 96.7% in the assay on MCF7 breast, 95.5% in the assay with HCT-116 colon, 101% in the assay with HCC-2998 colon and 103% in the assay with KM12 colon.
With `O=S(=O)(Nc1ccc(Cl)c(Cl)c1)c1ccc(-c2cnc(C3CC3)o2)cc1`, the growth with SR leukemia was 43.7%; with RPMI-8226 leukemia it was 24.6%; with OVCAR-8 ovarian it was 33.3%; with OVCAR-5 ovarian it was 34.2%; with OVCAR-4 ovarian, 46.4%; with IGROV1 ovarian, 27%. Also, the growth with OVCAR-3 ovarian was -17.8% (active); with HS 578T breast, -18.5% (active); in the assay with NCI/ADR-RES ovarian, 5.86% (active); in the assay with BT-549 breast, 56.2%; in the assay with MDA-MB-435 melanoma it was -32.8% (active); in the assay on SW-620 colon, 12.8%. In addition, the results for the growth in the assay with MCF7 breast, with HCT-116 colon and in the assay on HCC-2998 colon were 17.9%, 26.1% and 38.2%, respectively.
On to `COC(=O)CCC(=O)c1ccccc1`, for which the growth in the assay on SR leukemia was 90.9%; with RPMI-8226 leukemia, 98.6%; in the assay on OVCAR-8 ovarian, 102%; in the assay with OVCAR-5 ovarian, 98.4%; with OVCAR-4 ovarian it was 112%; in the assay with SK-OV-3 ovarian, 119%. The growth in the assay with OVCAR-3 ovarian is 111%; in the assay on HS 578T breast, 123%; with BT-549 breast it was 107%; in the assay on MDA-MB-435 melanoma it was 96.9%; in the assay on SW-620 colon, 106%; in the assay on MCF7 breast, 96.1%. The growth with HCT-116 colon was 108%; in the assay on KM12 colon it was 110%.
Take `CSC1=CC(=O)c2ccccc2C1=O`: the growth in the assay with SR leukemia is -33.5% (active); in the assay with RPMI-8226 leukemia, 44%; in the assay on OVCAR-8 ovarian, 46.8%; in the assay with OVCAR-5 ovarian it was 103%; with OVCAR-4 ovarian, -34.7% (active); with IGROV1 ovarian it was -75.7% (active). In addition, the growth was -96.2% (active) with OVCAR-3 ovarian; 81.4% in the assay on HS 578T breast; 74% with NCI/ADR-RES ovarian; 92.3% with BT-549 breast; 89.4% in the assay on MDA-MB-435 melanoma; -55.2% (active) in the assay on SW-620 colon. Also, the growth was 93.2% with MCF7 breast, -57% (active) with HCT-116 colon, 107% with HCC-2998 colon and 71.9% in the assay on KM12 colon.
In the case of `O=C(CC(O)c1ccccc1)Nc1ccccn1` (configuration not stated), the growth in the assay with SR leukemia was 86.9%; in the assay on RPMI-8226 leukemia it was 93.8%; in the assay with OVCAR-8 ovarian, 100%; in the assay with OVCAR-5 ovarian, 104%; in the assay with OVCAR-4 ovarian, 97.1%; in the assay with SK-OV-3 ovarian it was 94%. The growth in the assay with IGROV1 ovarian was 108%; in the assay with OVCAR-3 ovarian it was 108%; in the assay on NCI/ADR-RES ovarian, 106%; with MDA-MB-435 melanoma, 97.9%; in the assay on SW-620 colon, 109%; in the assay on MCF7 breast, 103%. Further, the growth with HCT-116 colon was 97.6%; in the assay on HCC-2998 colon, 102%; in the assay with KM12 colon it was 103%.

(Values after PubChem BioAssay (NCI).)
